Laboratory results reported in the antibiotic and cytotoxicity screens of Wong et al. (2023).
About 3,300 (8.5%) of roughly 39,000 compounds were called active. The sample holds actives, similar compounds and a random draw of the others, so the mix is not that of the screen.

Each compound was assayed on HepG2 (assay: cytotoxicity call (relative viability < 0.9)). Conditions: 10 µM.
`C[C@H](CO)N1C[C@H](C)[C@H](CN(C)Cc2ccc(-c3ccccc3)cc2)Oc2c(NC(=O)c3ccncc3)cccc2C1=O` was tested, and the cytotoxicity call was “inactive”. `COc1ccc(S(=O)(=O)Nc2ccc3c(c2)C(=O)N([C@H](C)CO)C[C@@H](C)[C@H](CN(C)C(=O)CCC(F)(F)F)OCCCC[C@@H](C)O3)cc1` was tested, and the cytotoxicity call was “inactive”. For `COc1ccc(S(=O)(=O)N(C)C[C@H]2Oc3c(NS(=O)(=O)c4ccccc4)cccc3C(=O)N([C@H](C)CO)C[C@H]2C)cc1`, the cytotoxicity call was “inactive”. For `COc1ccccc1OC[C@@H](O)COC(N)=O`, the cytotoxicity call was “inactive”. For `C[C@@H]1CCCCO[C@@H](CN(C)S(C)(=O)=O)[C@@H](C)CN([C@@H](C)CO)C(=O)c2cc(N(C)C)ccc2O1`, the cytotoxicity call was “inactive”. In the case of `CO/N=C1\CN(c2nc3c(cc2F)c(=O)c(C(=O)O)cn3C2CC2)C[C@@H]1CN`, the cytotoxicity call is reported as “inactive”. In the case of `C[C@@H]1CN([C@@H](C)CO)C(=O)c2cccc(NC(=O)c3cnccn3)c2O[C@H]1CN(C)C(=O)NC1CCCCC1`, the cytotoxicity call is reported as “inactive”. In the case of `O/N=C/c1c(Cl)cccc1Cl`, the cytotoxicity call is reported as “inactive”. `C[C@@H]1CN([C@H](C)CO)C(=O)c2cccc(NC(=O)c3ccc(-c4nccs4)cc3)c2O[C@@H]1CN(C)C(=O)Nc1cccc2ccccc12` was tested, and the cytotoxicity call was “inactive”. `Cc1noc(C)c1NC(=O)N(C)C[C@@H]1Oc2c(NC(=O)C3CC3)cccc2C(=O)N([C@H](C)CO)C[C@@H]1C` was tested, and the cytotoxicity call was “inactive”. For `C=CCC[C@@H](Cc1ccc(F)cc1)C(=O)O[C@@H](CNC(=O)[C@@H](CC=C)CC(=O)N(CCO)Cc1ccccc1)c1ccccc1`, the cytotoxicity call was “active”. With `C[C@@H]1CN([C@@H](C)CO)C(=O)c2cc(NC(=O)Nc3ccc(C(F)(F)F)cc3)ccc2O[C@@H]1CN(C)Cc1ccc(C(F)(F)F)cc1` the cytotoxicity call was “active”. With `C[C@H]1CN([C@@H](C)CO)C(=O)c2cccc(NC(=O)c3ccncc3)c2O[C@H]1CN(C)Cc1ccc(-c2ccccc2)cc1` the cytotoxicity call was “inactive”. In the case of `O=c1[nH]ccn(-c2ccccc2)c1=O`, the cytotoxicity call is reported as “active”. With `CCCNc1nc(=O)c(C)n[nH]1` the cytotoxicity call was “inactive”. With `CC(=O)OCCc1nc(C(=O)NCc2ccc3c(c2)OCO3)cc2c1[C@@H](CCO)N([S@](=O)C(C)(C)C)C2` the cytotoxicity call was “inactive”. For `Cc1ccc(S(=O)(=O)Nc2ccc3c(c2)C(=O)N([C@H](C)CO)C[C@@H](C)[C@H](CN(C)C(=O)Nc2ccc(C(F)(F)F)cc2)OCCCC[C@H](C)O3)cc1`, the cytotoxicity call was “inactive”. `Cc1ccc(S(=O)(=O)N(C)C[C@@H]2Oc3ccc(NC(=O)Cn4cnnn4)cc3CC(=O)N([C@H](C)CO)C[C@@H]2C)cc1` was tested, and the cytotoxicity call was “inactive”. With `O=c1n(-c2ccccc2)c(=O)n2n1CC(COc1ccccc1)=C1[C@@H](CCc3ccccc3)OB(O)C[C@@H]12` the cytotoxicity call was “inactive”. For `CC(C)(C)NC[C@@]1(CO)SC(N)=NC1=O`, the cytotoxicity call was “inactive”. With `Cc1ccc(S(=O)(=O)Nc2cccc3c2O[C@H](CN(C)C(=O)Nc2cccc4ccccc24)[C@H](C)CN([C@H](C)CO)C3=O)cc1` the cytotoxicity call was “inactive”. In the case of `C[C@H](CO)N1C[C@H](C)[C@@H](CN(C)Cc2ccc(Cl)c(Cl)c2)Oc2ccc(NC(=O)Cn3cnnn3)cc2CC1=O`, the cytotoxicity call is reported as “inactive”. In the case of `C[C@H](CO)N1C[C@H](C)[C@@H](CN(C)S(=O)(=O)c2ccc(Cl)cc2)OCc2ccccc2-c2c(n(C)c3ccccc23)C1=O`, the cytotoxicity call is reported as “inactive”. In the case of `C[C@H]1CN([C@@H](C)CO)C(=O)c2cccc(NC(=O)Nc3ccc(C(F)(F)F)cc3)c2O[C@@H]1CN(C)C(=O)NC1CCCCC1`, the cytotoxicity call is reported as “active”. With `O=C(O)CN1C(=O)c2cccc3cccc(c23)C1=O` the cytotoxicity call was “inactive”. `NNC(=O)CCCCCC(=O)NO` was tested, and the cytotoxicity call was “inactive”. `Cc1noc(C)c1S(=O)(=O)N(C)C[C@H]1Oc2ccc(NS(=O)(=O)c3ccc(F)cc3)cc2CC(=O)N([C@@H](C)CO)C[C@H]1C` was tested, and the cytotoxicity call was “inactive”. In the case of `COc1ccc(S(=O)(=O)Nc2ccc3c(c2)C(=O)N([C@@H](C)CO)C[C@@H](C)[C@@H](CN(C)Cc2ccc(C(=O)O)cc2)OCCCC[C@@H](C)O3)cc1`, the cytotoxicity call is reported as “inactive”. For `C[C@H]1CN([C@@H](C)CO)C(=O)c2cccc(NC(=O)Nc3ccc(F)cc3)c2O[C@@H]1CN(C)Cc1ccc(-c2ccccc2)cc1`, the cytotoxicity call was “inactive”. With `C[C@H](CO)N1C[C@H](C)[C@@H](CN(C)Cc2ccccc2)OCCCC[C@H](C)Oc2ccc(NC(=O)Nc3cccc4ccccc34)cc2C1=O` the cytotoxicity call was “inactive”. For `CC(C)NC(=O)Nc1ccc2c(c1)CC(=O)N([C@@H](C)CO)C[C@H](C)[C@@H](CN(C)Cc1ccc3c(c1)OCO3)O2`, the cytotoxicity call was “inactive”. In the case of `Cc1ccc(C(=O)c2ccc(Oc3ccccc3)cc2)cc1`, the cytotoxicity call is reported as “inactive”. With `C[C@H]1CCCCO[C@@H](CN(C)C(=O)NC2CCCCC2)[C@@H](C)CN([C@@H](C)CO)C(=O)c2cc(NC(=O)Nc3ccccc3)ccc2O1` the cytotoxicity call was “inactive”. With `C[C@@H]1CN([C@H](C)CO)C(=O)c2cc(NC(=O)Nc3ccccc3)ccc2O[C@@H]1CN(C)CC1CCCCC1` the cytotoxicity call was “inactive”. For `COc1ccc(NC(=O)Nc2ccc3c(c2)CC(=O)N([C@@H](C)CO)C[C@H](C)[C@@H](CN(C)C(=O)Nc2cccc4ccccc24)O3)cc1`, the cytotoxicity call was “inactive”. With `C=C[C@](C)(O)CCC[C@H](C)CCC[C@H](C)CCCC(C)C` the cytotoxicity call was “inactive”. `Brc1cccc2ocnc12` was tested, and the cytotoxicity call was “inactive”. In the case of `COc1ccc(S(=O)(=O)Nc2ccc3c(c2)C(=O)N([C@@H](C)CO)C[C@H](C)[C@H](CN(C)C(=O)Nc2cccc4ccccc24)OCCCC[C@@H](C)O3)cc1`, the cytotoxicity call is reported as “inactive”. `Cc1noc(C)c1S(=O)(=O)Nc1cccc2c1O[C@@H](CN(C)C(=O)Nc1ccccc1)[C@@H](C)CN([C@@H](C)CO)C2=O` was tested, and the cytotoxicity call was “inactive”. In the case of `C[C@@H]1CN([C@@H](C)CO)C(=O)c2cccc(NC(=O)c3cnccn3)c2O[C@H]1CN(C)S(=O)(=O)c1cccs1`, the cytotoxicity call is reported as “inactive”. With `C[C@@H]1CN([C@H](C)CO)C(=O)Cc2cc(NC(=O)Cc3cn(C)c4ccccc34)ccc2O[C@H]1CN(C)Cc1ccc(-c2ccccc2)cc1` the cytotoxicity call was “active”. For `C[C@H]1CN([C@@H](C)CO)C(=O)Cc2cc(NS(C)(=O)=O)ccc2O[C@H]1CN(C)C`, the cytotoxicity call was “inactive”. `CNC1C(OC2C(OC3C(O)C(O)C(NC(=N)N)C(O)C3NC(=N)N)OC(C)C2(O)C=O)OC(CO)C(O)C1O.O=S(=O)(O)O` (stereo not given) [STREPTOMYCIN SULFATE [5mM; 10% aq DMSO + 5mM ethanolamine] ] was tested, and the cytotoxicity call was “inactive”. For `CCc1cccc(NC(=O)O[C@H]2[C@H](OC(=O)Nc3ccccc3-c3ccccc3)[C@H](OC(=O)Nc3ccccc3-c3ccccc3)[C@@H](OC)O[C@@H]2CO)c1`, the cytotoxicity call was “inactive”. In the case of `O=C(O)c1cc(O)ccc1O` [listing 2 of 2 here], the cytotoxicity call is reported as “inactive”. With `CCCNC(=O)N(C)C[C@H]1Oc2cc(C#Cc3cccc(F)c3)ccc2S(=O)(=O)N([C@H](C)CO)C[C@H]1C` the cytotoxicity call was “inactive”. For `COc1cc(O)cc(O)c1C(=O)c1ccccc1`, the cytotoxicity call was “active”. For `COc1ccc(NC(=O)Nc2ccc3c(c2)C(=O)N([C@H](C)CO)C[C@@H](C)[C@H](CN(C)S(=O)(=O)c2ccc(OC)cc2)OCCCC[C@H](C)O3)cc1`, the cytotoxicity call was “inactive”. With `COc1ccc(CN(C)C[C@H]2OCCCC[C@H](C)Oc3ccc(NC(=O)Nc4ccc(C(F)(F)F)cc4)cc3C(=O)N([C@H](C)CO)C[C@@H]2C)cc1` the cytotoxicity call was “active”. `C[C@@H]1CCCCO[C@@H](CN(C)Cc2ccc(Cl)c(Cl)c2)[C@@H](C)CN([C@H](C)CO)C(=O)c2cc(NS(=O)(=O)c3ccc(Cl)cc3)ccc2O1` was tested, and the cytotoxicity call was “inactive”. In the case of `C[C@@H]1CN([C@@H](C)CO)C(=O)Cc2cc(NC(=O)Cc3ccccc3)ccc2O[C@@H]1CN(C)S(=O)(=O)c1ccccc1`, the cytotoxicity call is reported as “inactive”. In the case of `COc1ccc2c3c(n(c2c1)C)[C@H](CO)N(C[C@]13CCN(CC1)S(=O)(=O)c1ccccc1)C(=O)c1cccnc1`, the cytotoxicity call is reported as “inactive”. For `C[C@@H]1CN([C@@H](C)CO)C(=O)c2cc(NC(=O)Cc3ccccc3)ccc2O[C@@H](C)CCCCO[C@H]1CN(C)S(=O)(=O)c1cccs1`, the cytotoxicity call was “inactive”. `C[C@H]1CN([C@@H](C)CO)C(=O)Cc2cc(NS(=O)(=O)c3ccc(F)cc3)ccc2O[C@H]1CN(C)S(=O)(=O)c1cccs1` was tested, and the cytotoxicity call was “inactive”. With `CNCc1ccccc1.Cl` the cytotoxicity call was “inactive”. With `Cc1ccccc1S(=O)(=O)N1C[C@@H](O)COC[C@@H]2O[C@H](CC(=O)N3CCC(Cc4ccccc4)CC3)CC[C@H]21` the cytotoxicity call was “inactive”. `C[C@@H]1CN([C@H](C)CO)S(=O)(=O)c2ccc(-c3cccc(F)c3)cc2O[C@H]1CN(C)S(C)(=O)=O` was tested, and the cytotoxicity call was “inactive”. `O=C(C[C@H]1CC[C@@H]2[C@H](COC[C@H](O)CN2S(=O)(=O)c2cccc(Cl)c2)O1)NC1Cc2ccccc2C1` was tested, and the cytotoxicity call was “inactive”. In the case of `C[C@@H]1CCCCO[C@@H](CN(C)S(=O)(=O)c2ccccc2)[C@@H](C)CN([C@@H](C)CO)C(=O)c2cc(NC(=O)Nc3ccc4c(c3)OCO4)ccc2O1`, the cytotoxicity call is reported as “inactive”. With `O=S1(=O)CC=CC1` the cytotoxicity call was “inactive”. For `C[C@@H]1CN([C@H](C)CO)C(=O)c2cc(C#Cc3ccccc3)cnc2O[C@@H]1CN(C)S(=O)(=O)c1ccccc1F`, the cytotoxicity call was “inactive”. `CCOC(=O)[C@H](C(C)=O)[C@H]1CCS(=O)(=O)C1` was tested, and the cytotoxicity call was “inactive”. With `COc1cccc(S(=O)(=O)N2C[C@H](O)COC[C@H]3O[C@H](CC(=O)NCCCN4CCOCC4)CC[C@@H]32)c1` the cytotoxicity call was “inactive”. For `C[C@@H]1CN([C@@H](C)CO)C(=O)Cc2cc(NC(=O)Nc3ccc4c(c3)OCO4)ccc2O[C@@H]1CN(C)Cc1ccc(-c2ccccc2)cc1`, the cytotoxicity call was “inactive”. In the case of `C#C[C@@]1(O)[C@@H](CO)O[C@@H](n2ccc(N)nc2=O)[C@@H]1O`, the cytotoxicity call is reported as “active”. `O=C1CN(S(=O)(=O)Cc2ccccc2)C[C@H]2[C@H](c3ccc(C#Cc4cccc(F)c4)cc3)[C@H](CO)N12` was tested, and the cytotoxicity call was “active”. With `COC1=C(OC)C(=O)C(CCCCCCCCCCO)=C(C)C1=O` the cytotoxicity call was “active”. `COc1ccccc1OCC(O)COC(N)=O` (stereo not given) was tested, and the cytotoxicity call was “active”. With `O=C(O)c1cc(O)ccc1O` [listing 1 of 2 here] the cytotoxicity call was “inactive”. For `C[C@@H]1CN([C@H](C)CO)C(=O)c2cc(NC(=O)C3CCCCC3)ccc2O[C@H]1CN(C)C(=O)Nc1cccc2ccccc12`, the cytotoxicity call was “inactive”.
